ST2 inh – inhibitors of human ST2 (IL1RL1) binding to IL-33; Q01638; inhibition, % for hits at 17 µM; 2.3% of 78,000 active; AID 1259354; AlphaLISA ST2-Fc/biotin-IL-33 interaction, 1 h; in the data active = inhibition above about 30%
Target sequence (Q01638 whole entry, looked up): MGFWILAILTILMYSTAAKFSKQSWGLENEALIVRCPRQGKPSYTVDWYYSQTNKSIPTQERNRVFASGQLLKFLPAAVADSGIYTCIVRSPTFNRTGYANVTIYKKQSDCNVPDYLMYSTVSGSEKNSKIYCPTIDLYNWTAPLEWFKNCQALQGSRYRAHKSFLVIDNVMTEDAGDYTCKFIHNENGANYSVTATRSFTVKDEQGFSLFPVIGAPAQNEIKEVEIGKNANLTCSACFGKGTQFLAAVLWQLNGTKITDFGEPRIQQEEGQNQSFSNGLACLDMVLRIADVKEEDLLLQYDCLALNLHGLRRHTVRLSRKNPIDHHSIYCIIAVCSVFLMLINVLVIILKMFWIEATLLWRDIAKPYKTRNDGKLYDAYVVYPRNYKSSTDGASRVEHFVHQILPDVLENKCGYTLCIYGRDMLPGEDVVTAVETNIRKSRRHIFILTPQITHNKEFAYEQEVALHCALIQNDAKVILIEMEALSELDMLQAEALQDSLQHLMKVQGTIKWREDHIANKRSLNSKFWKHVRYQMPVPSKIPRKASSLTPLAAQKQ
The depositor's hits bear a star; i = inactive; ! = not active in a repeat. Only a selection was taken, and hits are over-represented in it overall.

SMILES	ST2 inh
COC(=O)c1c(C)oc2ccc(OCc3ccccc3)cc12	i
Cc1ccc(CNC(=O)c2cc(-c3ccc(Cl)s3)nc3ccccc23)o1	i
Cc1ccc(Cl)cc1NC1=CC(=NS(=O)(=O)c2cccs2)c2ccccc2C1=O	56%*
CC1CCC(NC(=O)C(NC(=O)C2CCC(C)CC2)C(C)C)CC1 (centres undefined)	i
Cc1ccc(-n2c(SCc3cccc(F)c3)nc3c(c2=O)SCC3)cc1	33%*!
Cc1ccc(S(=O)(=O)/C=C/C#N)cc1	i
Cc1ocnc1C(=O)N1CCC(N2CCCC(C(=O)N3CCOCC3)C2)CC1 (centres undefined)	i
Cc1ccc(-n2c(SCc3ccc(F)cc3)nc3c(c2=O)SCC3)cc1	31%*!
NC(=O)CSC1=Nc2ccccc2C2=NC(CCC(=O)NCc3cccs3)C(=O)N12 (centres undefined)	i
c1ccc(CCN2CCCC3(CCN(Cc4ccc5nsnc5c4)C3)C2)cc1 (centres undefined)	i
NC(=O)c1cc(-c2ccccc2)sc1NC(=O)c1ccc(OC(F)F)cc1	i
Cc1ccc2[nH]c(CNC(C)c3cnn(-c4cccc(F)c4)c3C)c(C)c2c1 (centres undefined)	32%*
CSc1ccccc1C(=O)Nc1ccc(S(=O)(=O)N2CCOCC2)cc1	i
O=C1C(O)=C(c2ccccc2)C2CCCN12 (centres undefined)	i
COc1cc(C=C2C(=O)OC(C)(C)OC2=O)cc(Br)c1O	i
Cc1ccc(C2=N/C(=C\C(Br)=C\c3ccccc3)C(=O)O2)cc1[N+](=O)[O-]	i
N#C/C(=C\c1cccc(F)c1)c1nc(-c2cc3ccccc3oc2=O)cs1	i
Cc1cc(C)c(C(=O)N2CCC3(CCCN(Cc4cccnc4)C3=O)C2)o1 (centres undefined)	i
CCOc1cc(/C=C(\C#N)c2nn(-c3ccccc3)c(N)c2C#N)cc(Br)c1OC	31%*
O=C(C1CC1)N1CCC(Oc2cccc(C(=O)N3CC4C[C@@H]5CC3C[C@H](C4)C5)c2)CC1	i
COc1ccc(-c2noc([C@@H]3C[C@@H](O)CN3Cc3cccc(C#N)c3)n2)cc1	58%*
O=C(NCc1cccnc1)c1cc2c(=O)oc3ccccc3c2s1	i
COc1cc(OC)cc(C(=O)Nc2nc(-c3ccccn3)cs2)c1	i
Cc1cc(C)c(S(=O)(=O)N=C2C=CC(=O)c3ccccc32)cc1C	47%*
CCCCNC(=O)CSc1cc(=O)n(C)c2cc(Cl)ccc12	i
SMILES	ST2 inh
O=C1C=CC(=NS(=O)(=O)c2ccc(Cl)cc2)c2ccccc21	60%*
O=C(N[C@H]1CCN2C(=O)[C@H]3CCCN3C(=O)[C@@H]2C1)c1cccs1	i
O=C(c1cccc2c1NC(c1ccc(Cl)cc1Cl)C1CC=CC21)N1CCCC1 (centres undefined)	i
CC(=O)Nc1ccc(S(=O)(=O)Nc2ccccc2Cl)cc1	i
O=C(Cn1nc(-c2ccccc2)ccc1=O)NCCCN1CCC(Cc2ccccc2)CC1	53%*
COc1ccc2cccc(O)c2n1	i
O=C1Nc2ccccc2C(O)(C(=O)NCc2ccc3c(c2)OCO3)N1c1ccccc1 (centres undefined)	30%*
COc1ccc(/C=C2\C=C(c3ccc(Br)cc3)OC2=O)cc1[N+](=O)[O-]	i
CCSCCNc1nc(-c2cccnc2)nc2c1cnn2C	i
COc1ccc(S(=O)(=O)NC(C)C)cc1OC	i
CCNC(=O)N[C@H]1[C@H](O)[C@@H](N2CCCC2)[C@@H]2OC[C@H]1O2	i
CC(=O)Nc1ccc(NC(=O)CC(c2ccccc2)c2ccccc2)cc1	i
COc1ccc2c(=O)c(-c3ccc4c(c3)OCCCO4)coc2c1	i
CC(O)=Cc1nc2ccccc2nc1C=C(C)O	38%*
Cc1cc(S(=O)(=O)NCCCSC2CCCCC2)ccc1F	i
NC(=O)CC(NC(=O)c1ccco1)C(=O)O (centres undefined)	i
Cc1ccccc1CSC1=NCCN1C(=O)c1ccccc1F	i
OCCC1CN(Cc2cc3ccccc3o2)CCN1CCc1ccccc1 (centres undefined)	i
COc1ccc(-c2ccnc(N)c2)c(OC)c1	i
O=[N+]([O-])C1=C(Nc2ccccc2)CS(=O)(=O)C1	i
COc1ccc(CN2C[C@H](O)C[C@H]2c2nc(CS(=O)(=O)c3ccc(C)cc3)no2)cc1	i
COc1ccc(C(=O)c2nc3ccccc3n2C)cc1	i
O=C1C(Nc2ccc(O)cc2)=CC(=NS(=O)(=O)c2ccc(Cl)cc2)c2ccccc21	87%*
CN1CCC(n2cnc(-c3ccccc3)c2-c2cccc3cccnc23)CC1	30%*
O=C(CN1CCN(Cc2ccccc2F)S1(=O)=O)Nc1ccccc1Cl	i
SMILES	ST2 inh
O=[N+]([O-])c1ccc(N2CCN(Cc3ccsc3)CC2)cc1	i
O=C(CCS(=O)(=O)c1cccc2nonc12)NC1CCCC1	i
C=C(C)COc1ccc2cc(-c3nc4ccccc4s3)c(=O)oc2c1	i
Cc1cccc(-c2cc(N3CCN(S(=O)(=O)c4ccc(F)c(Cl)c4)CC3)ncn2)c1	i
O=C1CC(c2cnn3cccnc23)c2cnn(Cc3cccnc3)c2N1 (centres undefined)	i
CN1CCN(C(=O)CC[C@@H]2CNC(=O)[C@@H]3C[C@H](NC(=O)Nc4ccccc4)CN23)CC1	i
O=C(CCN1CCC(OCc2cccnc2)CC1)NC1CCCCCC1	i
Cn1c(=O)c(Cc2ccccc2F)nc2ccccc21	i
CSc1ccc(C2Nc3cccc4cccc(c34)N2)cc1	31%*
NC(=O)CSc1oc(-c2ccccc2)nc1S(=O)(=O)c1ccc(Cl)cc1	i
CC(=O)NC(=O)c1cc2ccccc2oc1=Nc1ccc(F)cc1	i
Cc1ccccc1-n1cc(-c2ccnc(NC3CCNCC3)n2)cn1	i
Cc1ccc(NC2CCCN(C(=O)c3cc(=O)c4ccccc4o3)C2)cc1C (centres undefined)	i
COc1ccc2cc(-c3[nH]ncc3CNC(c3nc4ccc(C)cc4[nH]3)C(C)C)ccc2c1 (centres undefined)	i
CCn1c(-c2ccc(OC)c(F)c2)csc1=Nc1ccccc1	73%*
CCc1c(C)sc(NC(=O)c2cc(-c3ccc(Br)cc3)on2)c1C#N	i
COCCC(=O)NC1CCCN(CCc2ccccc2)C1 (centres undefined)	i
CCCn1cnc2c(cnn2-c2ccc(F)cc2)c1=O	i
COc1ccc(C=Nc2cc(C)ccc2C)cc1OC	i
CCN(CC)c1ccc(NC(=O)c2cnccn2)cc1	56%*
Cc1ccnn1CCC(=O)NC1CC(=O)N(C2CCCCCC2)C1 (centres undefined)	i
